# According to PubChem BioAssay:
# Unmarked numbers belong to inactive results. A call without a number means that no potency is given here. For some of these results: Potency and affinity values are given separately. The source made the active and inactive calls. Unless noted, the rule behind the calls is not given here.
# How the values were obtained:
# [1] = antimalarial activity against Dd2 strain (AID 2302;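 active = growth inhibition above 50% at the single 2 µM test dose, taken to imply half-maximal potency below 2 µM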); details: P. falciparum Dd2 in RBCs, LDH growth readout, 72 h; at 2 µM; hits give high values
# [2] = HepG2 cytotoxicity, primary screen, cytotoxicity control for P. falciparum antimalarial project, cell-based, ATP luminescence (AID 2303;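 active = inhibition above 50%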); details: HepG2 viability, 24-48 h, at 10 µM, hits give high values
# [3] = target: L-lactate dehydrogenase (Plasmodium falciparum (isolate CDC / Honduras)) (UniProt Q27743); experiment: PfLDH activity inhibition – cell lysate, 3D7 strain, counter-screen for P. falciparum growth inhibition project (AID 2304); details: P. falciparum 3D7 crude extract, LDH APAD/NBT absorbance; at 2 µM; hits give high values
# L-lactate dehydrogenase (Plasmodium falciparum (isolate CDC / Honduras)), sequence (Q27743 whole entry, looked up): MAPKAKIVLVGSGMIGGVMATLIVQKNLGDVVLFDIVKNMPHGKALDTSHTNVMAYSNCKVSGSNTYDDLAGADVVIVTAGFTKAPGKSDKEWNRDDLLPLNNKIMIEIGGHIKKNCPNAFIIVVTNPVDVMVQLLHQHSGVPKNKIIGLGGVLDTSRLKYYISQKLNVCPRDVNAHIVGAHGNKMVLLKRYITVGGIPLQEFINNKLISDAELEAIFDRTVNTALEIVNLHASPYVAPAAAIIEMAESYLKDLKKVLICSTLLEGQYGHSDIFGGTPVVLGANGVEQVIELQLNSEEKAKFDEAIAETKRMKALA
# [4] = inhibition of 3D7 malaria parasite growth – strain 3D7 (AID 2306); details: P. falciparum 3D7 erythrocytic growth, LDH absorbance, 72 h; at 2 µM; hits give high values
# [5] = target: Calcium-dependent protein kinase 1 (Plasmodium falciparum (isolate 3D7)) (UniProt P62344); experiment: PfCDPK1 kinase inhibitors, biochemical, TCAMS library (AID 1159585; cut-off not given, nearly all actives have IC50 up to about 0.98 µM;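 note: inhibitors leave more ATP so luminescence rises with inhibition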); details: recombinant PfCDPK1, Kinase-Glo ATP depletion luminescence
# Calcium-dependent protein kinase 1 (Plasmodium falciparum (isolate 3D7)), sequence (P62344 whole entry, looked up): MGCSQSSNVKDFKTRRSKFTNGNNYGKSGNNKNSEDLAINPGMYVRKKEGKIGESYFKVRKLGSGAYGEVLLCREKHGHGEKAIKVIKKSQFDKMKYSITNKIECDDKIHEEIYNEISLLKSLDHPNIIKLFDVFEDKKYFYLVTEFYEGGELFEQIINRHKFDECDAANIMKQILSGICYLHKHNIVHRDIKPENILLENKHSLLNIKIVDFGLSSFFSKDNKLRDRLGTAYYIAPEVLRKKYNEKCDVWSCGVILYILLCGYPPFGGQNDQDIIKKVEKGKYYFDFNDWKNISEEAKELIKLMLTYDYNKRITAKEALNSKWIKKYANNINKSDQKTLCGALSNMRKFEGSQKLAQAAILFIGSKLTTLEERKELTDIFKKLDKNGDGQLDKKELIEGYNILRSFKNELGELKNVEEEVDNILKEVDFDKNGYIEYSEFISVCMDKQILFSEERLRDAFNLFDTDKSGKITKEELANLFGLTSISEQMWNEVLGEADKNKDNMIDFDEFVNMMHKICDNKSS
# [6] = target: Plasmodium falciparum protein kinase 6 (PK6, PF3D7_1337100) (UniProt Q8IDW1); experiment: PfPK6 kinase inhibitors, biochemical, TCAMS library (AID 1159586); details: recombinant PfPK6, Kinase-Glo ATP depletion luminescence
# Plasmodium falciparum protein kinase 6 (PK6, PF3D7_1337100), sequence (Q8IDW1 1-305): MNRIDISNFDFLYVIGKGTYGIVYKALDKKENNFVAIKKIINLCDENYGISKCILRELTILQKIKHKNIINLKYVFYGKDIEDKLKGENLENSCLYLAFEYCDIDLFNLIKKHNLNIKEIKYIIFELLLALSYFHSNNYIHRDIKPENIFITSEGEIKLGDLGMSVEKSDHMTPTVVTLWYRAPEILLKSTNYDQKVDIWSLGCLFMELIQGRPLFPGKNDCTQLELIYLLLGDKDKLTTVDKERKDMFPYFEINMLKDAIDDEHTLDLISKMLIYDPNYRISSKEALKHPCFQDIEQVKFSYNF
# [7] = target: Protein kinase 7 (PK7), Plasmodium falciparum 3D7 (PF3D7_0213400) (UniProt Q7YTF7); experiment: inhibition of Plasmodium PK7 catalytic activity – biochemical, TCAMS antimalarial set, Kinase-Glo luminescence (AID 1159587); details: recombinant PfPK7, Kinase-Glo ATP depletion luminescence
# Protein kinase 7 (PK7), Plasmodium falciparum 3D7 (PF3D7_0213400), sequence (Q7YTF7 1-343): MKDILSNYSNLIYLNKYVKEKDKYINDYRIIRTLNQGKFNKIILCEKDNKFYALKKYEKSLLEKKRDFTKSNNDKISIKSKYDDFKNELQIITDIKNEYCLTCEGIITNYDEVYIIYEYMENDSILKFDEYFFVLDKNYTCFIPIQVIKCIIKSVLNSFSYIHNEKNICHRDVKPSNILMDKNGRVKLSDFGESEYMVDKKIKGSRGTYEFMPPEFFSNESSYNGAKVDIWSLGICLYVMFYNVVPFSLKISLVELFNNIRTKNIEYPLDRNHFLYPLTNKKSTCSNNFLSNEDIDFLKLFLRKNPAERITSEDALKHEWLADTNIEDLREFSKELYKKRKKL
# [8] = target: Calcium-dependent protein kinase 4 (Plasmodium falciparum (isolate 3D7)) (UniProt Q8IBS5); experiment: PfCDPK4 kinase inhibitors, biochemical, TCAMS library (AID 1159588; cut-off not given, nearly all actives have IC50 up to about 0.91 µM); details: recombinant PfCDPK4, Kinase-Glo ATP depletion luminescence
# Calcium-dependent protein kinase 4 (Plasmodium falciparum (isolate 3D7)), sequence (Q8IBS5 whole entry, looked up): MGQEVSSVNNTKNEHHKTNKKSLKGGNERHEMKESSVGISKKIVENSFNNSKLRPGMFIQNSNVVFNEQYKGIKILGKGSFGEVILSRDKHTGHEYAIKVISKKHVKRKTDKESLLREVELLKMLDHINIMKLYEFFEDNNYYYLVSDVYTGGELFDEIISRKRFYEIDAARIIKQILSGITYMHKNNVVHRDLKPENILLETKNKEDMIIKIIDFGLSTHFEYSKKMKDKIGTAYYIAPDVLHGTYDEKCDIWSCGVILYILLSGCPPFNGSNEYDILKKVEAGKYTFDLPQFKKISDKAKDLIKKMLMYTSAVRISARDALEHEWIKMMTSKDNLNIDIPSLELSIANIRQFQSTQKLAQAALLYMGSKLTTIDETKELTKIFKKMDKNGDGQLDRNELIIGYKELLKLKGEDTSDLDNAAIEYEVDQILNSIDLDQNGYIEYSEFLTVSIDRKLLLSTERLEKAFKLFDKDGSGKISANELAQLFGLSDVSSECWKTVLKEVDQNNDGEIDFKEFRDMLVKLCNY
SMILES,growth inhibition [1],inhibition [2],inhibition [3],growth inhibition [4],outcome [5],outcome [6],outcome [7],outcome [8]
Cc1nc(N)nc(N)c1-c1ccc(Cl)cc1,0%,15%,-4%,96% (active),inactive,inactive,inactive,inactive
COc1ccc(C2C(C(=O)OC3CCCCC3)=C(C)NC3=C2C(=O)CCC3)cc1Br (stereo not drawn),94% (active),7%,-7%,95% (active),inactive,inactive,inactive,inactive
Cc1cccc2[nH]c(-c3ccc(-c4cccc(NC(=O)CCc5cnc[nH]5)c4)cc3)nc12,14%,13%,4%,101% (active),inactive,inactive,inactive,inactive
CCN(CC)CCN(CCCc1ccc(-c2ccc(C(F)(F)F)cc2)cc1)C(=O)Cn1c(CCc2cccc(F)c2F)nc(=O)c2ccccc21,49%,37%,3%,101% (active),inactive,inactive,inactive,inactive
CCN(CC)CCN(Cc1ccc(-c2ccc(C(F)(F)F)cc2)cc1)C(=O)c1ccc(-c2ccc(C#N)cc2)cc1,31%,38%,-5%,89% (active),inactive,inactive,inactive,inactive
N#Cc1ccc2c(c1)CCN(CCC1CCC(NC(=O)/C=C/c3cnc4ccccc4c3)CC1)CC2 (stereo not drawn),21%,22%,-1%,87% (active),inactive,inactive,inactive,inactive
CNC(=O)/C=C/c1cc(NC(=O)Nc2cc(C)nc3c(F)cccc23)ccc1OC,70% (active),-3%,2%,98% (active),inactive,inactive,inactive,inactive
O=[N+]([O-])c1cccc(CNC2CCN(Cc3ccc(-c4ccccc4)cc3)CC2)c1,96% (active),25%,1%,100% (active),inactive,inactive,inactive,inactive
CCCCN1CCCC[C@H]1[C@@H](O)c1ccnc2ccc(OCC)cc12,88% (active),6%,-2%,100% (active),inactive,inactive,inactive,inactive
Cc1cccc2[nH]c(-c3ccc(-c4ccc(C(=O)NCCN5CCCC5)cc4)cc3)nc12,77% (active),25%,3%,101% (active),inactive,inactive,inactive,inactive
CCOC(=O)c1cn(CC)c2cc(N3CCCCC3)c(F)cc2c1=O,96% (active),0%,2%,97% (active),inactive,inactive,inactive,inactive
Cc1ccc(C(CC(=O)Nc2nccs2)c2ccc(OC(C)C)cc2)cc1 (stereo not drawn),90% (active),5%,3%,94% (active),inactive,inactive,inactive,inactive
O=C(NNC(=O)c1ccc(CCN2CCC(c3nc(COCC(F)(F)F)c(-c4ccc(F)cc4)o3)CC2)cc1)Nc1ccc(Oc2ccccc2)cc1,89% (active),38%,4%,102% (active),inactive,inactive,inactive,inactive
CCCCCOc1ccc(N2C(N)=NC(N)=NC2(C)C)cc1,-4%,24%,-4%,97% (active),inactive,inactive,inactive,inactive
COc1ccc(-c2ccc(NC(=O)c3cccc(C#N)c3)cc2)cc1CN1CCNCC1,47%,30%,8%,101% (active),inactive,inactive,inactive,inactive
CCC(C)NC(=O)Nc1ccc(-c2cccc(-c3nc4c(C)cccc4[nH]3)c2)cc1 (stereo not drawn),83% (active),55% (active),6%,102% (active),inactive,inactive,inactive,inactive
c1cc(CNC2CCN(CC3CCCCC3)CC2)cc(-n2ccnc2)c1,97% (active),3%,1%,102% (active),inactive,inactive,inactive,inactive
CC(C)c1ccc(NC(=O)c2cccc(CN3CCCN(Cc4cccc(O)c4)CC3)c2)cc1,33%,25%,-2%,97% (active),inactive,inactive,inactive,inactive
Cc1nc2nc(N)nc(N)c2c(C)c1Cc1ccc(O)cc1,0%,64% (active),1%,94% (active),inactive,inactive,inactive,inactive
CC(C)CCNCC(O)Cn1c2ccc(Cl)cc2c2cc(Cl)ccc21 (stereo not drawn),99% (active),36%,3%,99% (active),inactive,inactive,inactive,inactive
CC1CCCN(Cc2cc(Cl)cc(Cl)c2O)C1 (stereo not drawn),77% (active),22%,5%,89% (active),inactive,inactive,inactive,inactive

SMILES,growth inhibition [1],inhibition [2],inhibition [3],growth inhibition [4],outcome [5],outcome [6],outcome [7],outcome [8]
Clc1ccccc1C=NNc1ccnc2ccccc12,50% (active),25%,-3%,100% (active),inactive,inactive,inactive,inactive
O=C(NCCCCN1CCC(c2ccc3c(c2O)CCCC3)CC1)c1ccc(NC(=O)c2ccc(Cl)cc2)cc1,100% (active),99% (active),-2%,100% (active),inactive,inactive,inactive,inactive
CC(=O)Nc1ccc(OCCCCN(Cc2ccccc2OC(F)(F)F)c2ccc(C(F)(F)F)c(C#N)c2)c(Cl)c1,96% (active),11%,-2%,89% (active),inactive,inactive,inactive,inactive
N#Cc1cccc(C(=O)N2CCOC(CCN3CCC(c4ccccc4)CC3)(c3ccc(Cl)c(Cl)c3)C2)c1 (stereo not drawn),49%,51% (active),0%,87% (active),inactive,inactive,inactive,inactive
O=C(NCc1cccc2ccccc12)c1ccc(CNC2CCN(Cc3ccccc3)CC2)cc1,88% (active),15%,5%,101% (active),inactive,inactive,inactive,inactive
CC(C)(C)c1ccc2nc(-c3ccc(C(=O)NCc4cccc(C(F)(F)F)c4)cc3)[nH]c2c1,26%,9%,-1%,98% (active),inactive,inactive,inactive,inactive
O=C(Nc1ccc2nc3n(c(=O)c2c1)CCCCC3)C(=O)N1CCC(Cc2ccccc2)CC1,70% (active),12%,0%,91% (active),inactive,inactive,inactive,inactive
Cc1ccc2[nH]c(-c3ccccc3N)cc2c1,8%,11%,8%,97% (active),inactive,inactive,inactive,inactive
Fc1ccc2[nH]cc(CCNCc3ccc(-c4cccc(-c5nc6ccccc6[nH]5)c4)cc3)c2c1,99% (active),69% (active),-3%,100% (active),inactive,inactive,inactive,inactive
Cc1ccccc1C1CCN(C2CCC(NC(=O)/C=C/c3ccc(Cl)cc3)CC2)CC1 (stereo not drawn),25%,78% (active),4%,99% (active),inactive,inactive,inactive,inactive
CN(C)CC1CCCN1Cc1ccccc1-c1cnn(C)c(=O)c1Oc1ccccc1F (stereo not drawn),27%,18%,-1%,95% (active),inactive,inactive,inactive,inactive
O=C(C1CCN(C(c2ccccc2)c2ccc(Cl)c(Cl)c2)CC1)N1CC=CC1 (stereo not drawn),84% (active),1%,7%,89% (active),inactive,inactive,inactive,inactive
CCCCNCc1ccc(-c2nc(CN(Cc3ccc(Cl)c(Cl)c3)C(=O)CN(C)C)cs2)cc1,51% (active),36%,7%,100% (active),inactive,inactive,inactive,inactive
COc1ccc(NC(=O)/C=C/c2ccccc2Cl)cc1OCCN1CCC(Cc2cc3ccccc3[nH]2)CC1,8%,56% (active),0%,92% (active),inactive,inactive,inactive,inactive
O=C(/C=C/c1ccc(Cl)c(Cl)c1)NCCCCCCN1CCN(C(=O)Nc2ccc(OC(F)F)cc2)CC1,15%,44%,-4%,91% (active),inactive,inactive,inactive,inactive
Cc1cccc(Nc2nc3nonc3nc2Nc2cccc(Cl)c2Cl)c1C,95% (active),88% (active),2%,91% (active),inactive,inactive,inactive,inactive
CC(CNC(=O)[C@H]1CNCCN1C(=O)CCCc1ccccc1)c1ccccc1 (stereo partly drawn),1%,12%,3%,94% (active),inactive,inactive,inactive,inactive
Nc1ncc(-c2ccc3nccc(-c4ccncc4)c3c2)cc1S(=O)(=O)N1CCCCC1,100% (active),25%,3%,100% (active),inactive,inactive,inactive,inactive
CCOc1cc(Cc2cnc(N)nc2N)cc(OCC)c1OCC,0%,-1%,5%,97% (active),inactive,inactive,inactive,inactive
CCCCCCCCCN(CCC)C(=O)[C@@H]1OC(C(=O)OC(c2ccccc2)c2ccccc2)=C[C@H](NC(=O)OC(C)(C)C)[C@H]1NC(C)=O,49%,0%,-1%,91% (active),inactive,inactive,inactive,inactive
